Experimental data taken from PubChem BioAssay (Tox21).
Results filed as inconclusive are left out. Calls of active or inactive are those of the source. Unless noted, calls come from the whole dose curve; as a rule, active = well fitted curve in the direction sought with a large enough effect in the repeat runs; inconclusive = weak or mixed curves; inactive = no such curve, though single readings can be large; an effect the other way counts as inactive or inconclusive.

Columns and labels:
[1] = qHTS assay to identify small molecule antagonists of the estrogen related receptor (ERR) signaling pathway - cell viability counter screen (AID 1224818);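 note: series mostly up to about 46 µM; viability measured after 17.5 h of compound exposure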
Summary of the method: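 ERR reporter cells plated 6 h at 37 C/5% CO2, then compounds in DMSO pin-transferred and incubated 17.5 h at 37 C. Viability read as CellTiter-Fluor fluorescence after 30 min at 37 C.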

[2] = qHTS assay to identify small molecule antagonists of the estrogen related receptor (ERR) signaling pathway (AID 1224819; note: nearly all actives have a fitted effect of over 50% in size; note: potency is the fitted concentration of half-maximal effect)
Summary of the method: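 ERR reporter cells were plated at 2,000 cells/well and left 6 h at 37 C/5% CO2 before pin-tool transfer of compounds in DMSO. After 18 h at 37 C, One-Glo was added and luminescence was read 30 min later at room temperature.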

[3] = test system: estrogen-related receptor alpha (ERRalpha) with PGC-1alpha coactivator, human; assay: qHTS assay to identify small molecule antagonists of the estrogen related receptor signaling pathway with the pleiotropic PPARgamma coactivator (PGC) (AID 1224821; calls by dose curve; note: nearly all actives have a fitted effect of over 50% in size; note: potency is the fitted concentration of half-maximal effect)
Summary of the method: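 Quantitative HTS for antagonism: PGC/ERR cells received compounds after 6 h attachment and were incubated 18 h at 37 C, with luminescence (One-Glo) as the endpoint.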

[4] = qHTS assay to identify small molecule antagonists of the estrogen related receptor signaling pathway with the pleiotropic PPARgamma coactivator (PGC) cell viability counter screen (AID 1224822; note: series mostly up to about 46 µM)
Summary of the method: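 PGC/ERR cells were seeded at 2,000 cells/well, rested 6 h at 37 C/5% CO2, then given compounds in DMSO by pin tool and incubated 17.5 h at 37 C. Viability came from CellTiter-Fluor fluorescence after 30 min.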

[5] = qHTS assay to identify small molecule agonists of the estrogen related receptor signaling pathway with the pleiotropic PPARgamma coactivator (PGC) (AID 1224823)
Summary of the method: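 Cell-based luciferase assay in the NTP-supplied PGC/ERR line, 2,000 cells/well; 18 h compound exposure at 37 C, luminescence after One-Glo.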

[6] = qHTS assay to identify small molecule agonists of the estrogen related receptor (ERR) signaling pathway (AID 1224820)
Summary of the method: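 Quantitative HTS of the LOPAC library used NTP ERR reporter cells treated 18 h at 37 C. Signal is luminescence after One-Glo addition and a 30 min room-temperature incubation.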

[7] = qHTS assay for small molecule agonists of the p53 signaling pathway (AID 651631; calls by dose curve; note: nearly all actives have a fitted effect of over 15% in size)
Summary of the method: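 Agonist mode screen using a stably integrated beta-lactamase gene under p53 response elements in HCT-116 cells. Compound exposure lasts 16 h at 37 °C; fluorescence intensity is measured following 2 h FRET substrate loading.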

[8] = qHTS assay for small molecules that induce genotoxicity in human embryonic kidney cells expressing luciferase-tagged ATAD5 (AID 651632); note: nearly all actives have a fitted effect of over 15% in size
Summary of the method: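 HEK293T cells carrying a luciferase reporter tagged to ATAD5 were exposed to compound or DMSO vehicle for 16 hr at 37C, 5% CO2. Amplite was added, and after 30 min at room temperature luciferase activity was read as a marker of ATAD5 induction.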

[9] = qHTS assay for small molecule agonists of the p53 signaling pathway - cell viability (AID 651633; calls by dose curve;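 note: p53RE-bla HCT reporter cells with a stable beta-lactamase p53 reporter; series mostly up to about 83 µM; nearly all actives have a fitted effect of over 30% in size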)
Summary of the method: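 p53RE-bla cells, seeded at 4,000 per well and rested 5 h at 37 C/5% CO2, received compounds in DMSO for 16 h at 37 C. CellTiter-Glo was then added, and luminescence was read after 30 min at room temperature to gauge cytotoxicity.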

[10] = qHTS assay for small molecules that induce genotoxicity in human embryonic kidney cells expressing luciferase-tagged ATAD5 - cell viability (AID 651634; calls by dose curve; note: nearly all actives have a fitted effect of over 25% in size)
Summary of the method: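 HEK293T cells expressing luciferase-tagged ATAD5 were exposed to compound or DMSO for 15.5 hr at 37C, 5% CO2. Viability was then read as live-cell protease activity by CellTiter-Fluor fluorescence after 30 min at 37C.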

[11] = qHTS assay for small molecule disruptors of the mitochondrial membrane potential - cell viability (AID 720634; calls by dose curve;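 note: human HepG2 liver cancer cells; series mostly up to about 83 µM; nearly all actives have a fitted effect of over 20% in size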)
Summary of the method: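 HepG2 cells seeded overnight at 37 C, then exposed to compound or DMSO for 1 hr at 37 C, 5% CO2. m-MPI dye added, then CellTiter-Glo for 30 min at room temperature; viability read as ATP luminescence.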

[12] = qHTS assay for small molecule disruptors of the mitochondrial membrane potential (AID 720635)
Summary of the method: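 HepG2 cells (2,000/well) attached overnight at 37C, then took compound for 1 hr at 37C, 5% CO2. Mito-MPS dye was added for 30 min; fluorescence was read at 490/535 nm (monomers) and 540/590 nm (aggregates).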

[13] = qHTS assay to test for compound auto fluorescence at 590 nm (red) in HepG2 cells (AID 720674)
Summary of the method: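 Intrinsic compound fluorescence in the red window (Ex/Em 540/590 nm) is measured in attached HepG2 cells exposed for 1 hr, DMSO vehicle as baseline, benchmarked to Rose Bengal sodium.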

[14] = qHTS assay to test for compound auto fluorescence at 535 nm (green) in HepG2 cells (AID 720675)
[15] = qHTS assay to test for compound auto fluorescence at 460 nm (blue) in HEK293 cells (AID 720678)
Summary of the method: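 Cells were seeded and left to adhere for 4-5 hr at 37C. Compounds were then pin-transferred. After an overnight incubation at 37C under 5% CO2, intrinsic fluorescence at 405/460 nm was measured and referenced to triamterene.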

[16] = qHTS assay to test for compound auto fluorescence at 590 nm (red) in HEK293 cells (AID 720679)
Summary of the method: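 Each well held 2,000 HEK293 cells in medium containing 10% dialyzed FBS. Following 4-5 hr attachment at 37C, 23 nL test compound or DMSO was added; plates sat overnight, and red fluorescence (540/590nm) was recorded.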

[17] = qHTS assay to test for compound auto fluorescence at 535 nm (green) in HEK293 cells (AID 720680)
[18] = qHTS assay to test for compound auto fluorescence at 460 nm (blue) in HEK293 cell free culture (AID 720681)
Summary of the method: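 Test compounds were pinned into cell-free culture medium (DMEM with 10% FBS) and fluorescence was read directly at Ex/Em 405/460 nm. Signals were expressed as fluorescence equivalents of triamterene, with DMSO vehicle as control.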

[19] = qHTS assay to test for compound auto fluorescence at 535 nm (green) in HEK293 cell free culture (AID 720682)
Summary of the method: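 No cells present: wells hold DMEM supplemented with 10% FBS, into which compound or vehicle is pinned. Green emission is then recorded (485 nm excitation, 535 nm emission) and scaled to fluorescein.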

[20] = qHTS assay to test for compound auto fluorescence at 590 nm (red) in HEK293 cell free culture (AID 720683)
Summary of the method: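 Tox21 10K library compounds were pinned into cell-free DMEM with 10% FBS and fluorescence was read at excitation 540 nm. Activity is expressed as Rose Bengal sodium equivalency.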

[21] = qHTS assay to test for compound auto fluorescence at 590 nm (red) in HepG2 cell free culture (AID 720684)
Summary of the method: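 Red fluorescence (540 nm excitation, 590 nm emission) was measured after compound transfer into cell-free MEM supplemented with 10% FBS. Values are equivalencies against Rose Bengal sodium.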

[22] = qHTS assay to test for compound auto fluorescence at 460 nm (blue) in HepG2 cell free culture (AID 720685)
Summary of the method: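 Compound (23 nL) or DMSO pinned into cell-free MEM with 10% FBS; blue fluorescence read at 405/460 nm excitation/emission, expressed as auto-fluorescence equivalency to triamterene.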

[23] = qHTS assay to test for compound auto fluorescence at 535 nm (green) in HepG2 cell free culture (AID 720686)
[24] = qHTS assay to test for compound auto fluorescence at 460 nm (blue) in HepG2 cells (AID 720687)
Summary of the method: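 Cells (2,000/well in MEM with 10% FBS) attached overnight at 37 C, then were exposed to compound or DMSO for 1 hr at 37 C, 5% CO2. Fluorescence read at Ex/Em 405/460 nm, expressed as triamterene-equivalent signal.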

[25] = qHTS assay to identify small molecule antagonists of the glucocorticoid receptor (GR) signaling pathway - cell viability counter screen (AID 720693); note: nearly all actives have a fitted effect of over 55% in size
[26] = qHTS assay to identify small molecule antagonists of the androgen receptor (AR) signaling pathway - cell viability counter screen (AID 743033; note: nearly all actives have a fitted effect of over 45% in size)
[27] = qHTS assay to identify small molecule antagonists of the thyroid receptor (TR) signaling pathway - cell viability counter screen (AID 743064); note: nearly all actives have a fitted effect of over 50% in size
Summary of the method: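 Rat GH3 pituitary tumor cells stably expressing two TR response elements driving luciferase were plated, rested 4 h, then dosed with library compounds and T3 (1 nM final). After 23.5 h at 37 °C, CellTiter-Fluor was added for 30 min and fluorescence recorded.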

[28] = qHTS assay to identify small molecule antagonists of the thyroid receptor (TR) signaling pathway (AID 743065); note: series mostly up to about 70 µM; nearly all actives have a fitted effect of over 55% in size
Summary of the method: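 GH3.TRE-Luc rat pituitary cells carrying two TR response elements driving luciferase were plated for 4 h, given compound plus 1 nM T3 (final), and incubated 23.5 h at 37 C. ONE-Glo luminescence measured reporter inhibition; CellTiter-Fluor fluorescence tracked cytotoxicity.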

[29] = test system: thyroid hormone receptor (rat, GH3 cells); assay: qHTS assay to identify small molecule agonists of the thyroid receptor (TR) signaling pathway (AID 743066; calls by dose curve)
[30] = molecular target: Estrogen receptor (Homo sapiens) (UniProt P03372); assay: qHTS assay to identify small molecule antagonists of the estrogen receptor alpha (ER-alpha) signaling pathway (AID 743069; active = well fitted curve in the direction sought with a large enough effect in the signal ratio in the repeat runs, not every such curve was filed as active; the % refers to the signal ratio)
Estrogen receptor (Homo sapiens), sequence (P03372 whole entry, looked up): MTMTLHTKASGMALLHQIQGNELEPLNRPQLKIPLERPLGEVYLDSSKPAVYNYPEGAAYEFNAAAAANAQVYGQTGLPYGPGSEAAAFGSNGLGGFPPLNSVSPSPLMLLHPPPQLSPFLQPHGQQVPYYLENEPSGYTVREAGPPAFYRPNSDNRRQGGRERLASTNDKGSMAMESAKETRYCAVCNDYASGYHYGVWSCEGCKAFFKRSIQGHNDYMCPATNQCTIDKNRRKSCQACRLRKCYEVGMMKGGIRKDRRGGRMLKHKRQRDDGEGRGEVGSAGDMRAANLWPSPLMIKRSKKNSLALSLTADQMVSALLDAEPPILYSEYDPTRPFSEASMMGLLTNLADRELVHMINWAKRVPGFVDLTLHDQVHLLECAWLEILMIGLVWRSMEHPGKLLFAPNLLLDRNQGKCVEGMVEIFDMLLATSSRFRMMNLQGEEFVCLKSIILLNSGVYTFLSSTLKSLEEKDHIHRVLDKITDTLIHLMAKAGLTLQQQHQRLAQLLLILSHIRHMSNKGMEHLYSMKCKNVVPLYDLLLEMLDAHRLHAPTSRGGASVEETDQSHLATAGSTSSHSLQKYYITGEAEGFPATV
Summary of the method: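 HEK293 cells stably carrying an ER-alpha-UAS-bla beta-lactamase reporter were pre-cultured overnight in 2% charcoal-stripped FBS medium. Test compounds in DMSO were added together with 17beta-estradiol for 18 hr at 37C. Read-out was fluorescence after 2 hr with LiveBLAzer B/G FRET substrate at room temperature.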

[31] = molecular target: Estrogen receptor (Homo sapiens) (UniProt P03372); assay: qHTS assay to identify small molecule agonists of the estrogen receptor alpha (ER-alpha) signaling pathway (AID 743075; calls by dose curve)
[32] = molecular target: Estrogen receptor (Homo sapiens) (UniProt P03372); assay: qHTS assay to identify small molecule agonists of the estrogen receptor alpha (ER-alpha) signaling pathway using the BG1 cell line (AID 743079); note: nearly all actives have a fitted effect of over 20% in size
[33] = qHTS assay to identify small molecule antagonists of the estrogen receptor alpha (ER-alpha) signaling pathway using the BG1 cell line (AID 743080; calls by dose curve; note: series mostly up to about 70 µM; nearly all actives have a fitted effect of over 25% in size)
Summary of the method: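 Antagonist mode: compounds in DMSO were pinned onto BG1-Luc-4E2 cells alongside 17beta-estradiol agonist, incubated 21.5 h, and ERE-driven luciferase measured with ONE-Glo. Cytotoxicity was multiplexed using CellTiter-Fluor fluorescence.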

[34] = qHTS assay to identify small molecule antagonists of the estrogen receptor alpha (ER-alpha) signaling pathway using the BG1 cell line - cell viability counter screen (AID 743081);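 note: compound given together with 17beta-estradiol as the ER stimulus; series mostly up to about 70 µM; nearly all actives have a fitted effect of over 45% in size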
Aromatase (Homo sapiens) = Aromatase (Homo sapiens) (UniProt P11511); assay: qHTS assay to identify aromatase inhibitors (AID 743083); note: series mostly up to about 70 µM; nearly all actives have a fitted effect of over 55% in size
Aromatase (Homo sapiens), sequence (P11511 whole entry, looked up): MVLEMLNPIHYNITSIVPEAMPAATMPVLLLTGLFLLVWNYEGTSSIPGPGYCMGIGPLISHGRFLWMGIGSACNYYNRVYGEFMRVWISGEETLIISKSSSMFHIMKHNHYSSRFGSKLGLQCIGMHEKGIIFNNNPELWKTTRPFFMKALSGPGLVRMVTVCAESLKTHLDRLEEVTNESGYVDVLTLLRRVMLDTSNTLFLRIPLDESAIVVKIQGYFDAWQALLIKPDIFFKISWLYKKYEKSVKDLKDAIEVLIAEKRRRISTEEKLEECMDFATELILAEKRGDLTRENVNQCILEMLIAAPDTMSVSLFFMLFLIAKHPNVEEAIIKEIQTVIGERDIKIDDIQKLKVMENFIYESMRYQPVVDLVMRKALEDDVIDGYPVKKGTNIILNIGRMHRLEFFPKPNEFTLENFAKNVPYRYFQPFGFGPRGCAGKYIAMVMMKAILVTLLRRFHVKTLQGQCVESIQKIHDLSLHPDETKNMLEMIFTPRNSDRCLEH

[35] = qHTS assay to identify aromatase inhibitors - cell viability counter screen (AID 743084);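 note: cells stimulated with testosterone during compound exposure; nearly all actives have a fitted effect of over 55% in size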
[36] = qHTS assay to identify small molecule that activate the aryl hydrocarbon receptor (AhR) signaling pathway - cell viability counter screen (AID 743086);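 note: HepG2 liver cells carrying the AhR DRE luciferase reporter; series mostly up to about 70 µM; nearly all actives have a fitted effect of over 45% in size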
Summary of the method: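 HepG2-AhR-luc (HG2L7.5c1) cells, 4000/well, were preincubated 5 h at 37C, exposed to compound in qHTS format for 24 hr at 37C, then given CellTiter-Fluor for 30 min; viability was read as fluorescence in the reporter wells.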

[37] = molecular target: Peroxisome proliferator-activated receptor gamma (Homo sapiens) (UniProt P37231); assay: qHTS assay to identify small molecule agonists of the peroxisome proliferator-activated receptor gamma (PPARg) signaling pathway (AID 743094; active = well fitted activation curve with a large enough effect in the signal ratio in the repeat runs, not every such curve was filed as active; the % refers to the signal ratio)
Peroxisome proliferator-activated receptor gamma (Homo sapiens), sequence (P37231 whole entry, looked up): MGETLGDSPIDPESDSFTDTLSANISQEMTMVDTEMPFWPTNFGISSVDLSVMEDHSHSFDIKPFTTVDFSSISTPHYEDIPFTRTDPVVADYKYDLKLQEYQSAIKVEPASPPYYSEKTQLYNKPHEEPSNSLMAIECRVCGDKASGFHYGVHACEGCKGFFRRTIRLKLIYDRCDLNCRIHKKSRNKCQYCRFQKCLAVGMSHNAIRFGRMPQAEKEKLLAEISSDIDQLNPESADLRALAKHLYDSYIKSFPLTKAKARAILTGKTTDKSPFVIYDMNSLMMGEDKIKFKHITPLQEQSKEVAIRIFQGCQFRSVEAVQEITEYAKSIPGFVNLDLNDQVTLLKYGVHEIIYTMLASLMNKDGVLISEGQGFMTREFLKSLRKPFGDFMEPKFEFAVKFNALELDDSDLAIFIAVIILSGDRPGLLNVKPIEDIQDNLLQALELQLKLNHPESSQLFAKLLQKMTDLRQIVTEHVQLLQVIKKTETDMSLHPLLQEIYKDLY
Summary of the method: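 GeneBLAzer PPARg UAS-bla HEK293H cells carrying a stably integrated beta-lactamase reporter were pre-incubated 5 h at 37C, then exposed to compounds in DMSO for 17 h at 37C; LiveBLAzer B/G FRET substrate was added for 1 h at room temperature and fluorescence read.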

[38] = qHTS assay to identify small molecule phospholipidosis (PLD) inducers (AID 1259344; active = well fitted curve in the direction sought with a large enough effect; an effect the other way counts as inactive or inconclusive)
Summary of the method: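 HepG2 cells on collagen I, attached 4 h at 37 C, were co-treated with compound and LipidTOX Red dye for 24 h at 37 C, then fixed with paraformaldehyde plus Hoechst 33342 and imaged by high-content microscopy for phospholipid accumulation.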

Measured: Potency

CN1CC[C@@]2(C)c3cc(OC(=O)Nc4ccccc4)ccc3N(C)[C@@H]12
inactive: [1] | [2] | [3]

CNCCc1ccc(O)c(O)c1
inactive: [1] | [2] | [3] | [4] | [5]

CCCN(CCC)C1CCc2ccc(O)cc2C1 (stereo unspecified)
inactive: [1] | [2] | [3] | [4] | [5]

C[C@@H]1O[C@@H](O[C@H]2C[C@@H](O)[C@]3(CO)[C@@H]4C(CC[C@]3(O)C2)[C@@]2(O)CC[C@H]([C@@H]3COC(=O)C3)[C@@]2(C)C[C@H]4O)[C@H](O)[C@H](O)[C@H]1O (stereo partly specified)
active: [2] 1190 nM | [3] 3480 nM
inactive: [1] | [6] | [5]

O=C(Cc1ccc(Cl)c(Cl)c1)N1CCCCC1CN1CCCC1 (stereo unspecified)
inactive: [1] | [2] | [3] | [4] | [5]

O=P(O)(O)C(Cl)(Cl)P(=O)(O)O
not listed: [5]
inactive: all other assays above
